For 40 sequences, PBM binding z-score results are on record in the supplement of paper PMC6555819.

This assay deals with VDR:RXRa (NR concentration 270 nM, RXRa partner concentration 90 nM). The experiment in a line: PBM binding z-score (relative to random genomic background probes); higher = stronger binding; sequences stand for … in GC…GCGATTGACAGCGTAGAATGAAGG
The protocol: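 Protein-binding microarray (Agilent 4x180K custom design, double-stranded 60-nt probes: 5' GC cap, 34-nt variable region, 24-nt constant primer region; full probe sequence given). Purified or IVT nuclear receptor:RXRα heterodimers (3:1 NR:RXRα, mostly 270:90 nM) or homodimers were incubated for 1 h in PBS with 2% milk and no ligand, then detected with Alexa488 antibodies. Fluorescence from o1-orientation probes (~5 replicates averaged) was converted to z-scores against 500 random hg19 background probes. Variable regions are seed direct-repeat (DR0–DR5) sites, all their single-nucleotide variants and half-site ablations.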
With CGAACTAGGTCAAGGACAGCGAATCTCCGCACGC, the PBM binding z-score is 1.31.
Under CGTCCAAGGTCATAGGAGGTCAGTGAAGACAGAT stands 6.46; under ATCTCTAGGTAAAGTTAAGTGAAAGATCGATAGA, 0.476; under ATCTCTAGGTAACCAAGTTCAGTGACTGCCGAAC, 4.15.
Under ACTCGGAGGACAAAGGTTAGAGCTACGCCAGTGA stands 0.555; under CCGACTCGGGCAAGGTTACCATAACGCACAGCCA, -0.103; under TCATATAGGTAAATGCTAGGTTAAAGTCCGATCT, 1.33.
CATACTGGGCCACGAAAGGTCATTGATTCAGTGA yielded a PBM binding z-score of 4.3.
Under ACTATTAGTTGAGACGAGGGCAACCGTTAGGTTG stands 0.546; under CGAACTAGGTCACGAAAGGTCAAAGTCGAATGAC, 6.89.
CTCGAAAGGTCGTGCTCAGGTCAGTATACCAAAC registered a PBM binding z-score of 5.19.
Regarding CAAACTAGGTCAACGTCAAAGTCGGTTTGTGCCA, the PBM binding z-score was 1.83.
The value for TAGCCGAGGTCAGATCGGGCCAGTATACGCTATA was 4.26; that for AGTCACAGTTCAGGACGAGGTAACGTAAAGCACG was 1.12.
With ACTTACGCGTCAACGAGGTTATAGCACGCGTATA, the PBM binding z-score was determined as 3.57.
The value for CCTCACGGGTCACTCCAGGTTATAGCATCGGAGT was 4.07; that for ACTAGCAGGACAAGTTTGGGTCACTCAAACAAAG was 0.698.
The sequence TCTTGTAGATCAACAAGAGGTTAAGAAAGATCGA had a PBM binding z-score of 1.08.
The value for GATACAGGGTCAGCTAGTGGCCAGAGTATGGAAA was 2.34; that for AGACTGAGGTTACCAAAGATCAGGGAAACGCTTG was 1.13.
The value for CGTCCCAGGTCAAGGTCAGTGAAAGAGACTCGAA was 3.85.
The value for CAAACTATGTCAAGGTCAAAGTCGGTTTGTGCCA was 4.83; that for GCTATTAGCTGAAAGGGCAACCGAATGATTCTCG was -0.0457; that for GCTAGCAGGACATTTGGGTCACTCAATGACGGGC was 0.429.
With TCATATAGGGAAATGCTAGGTGAAAGTCCGATCT, the PBM binding z-score worked out at 0.702.
As to AGAATGAGGTTATACGTAGATCAGGGACGAAAGT, the PBM binding z-score was determined as 1.46.
The sequence CGTCCAAGGTCAATACTAGGTCAGTGAAAGCATT registered a PBM binding z-score of 4.63.
Under CAAACTAGGTCACGAAAGGTCAAAGTAGAATGAC stands 6.69; under CAAACTAGGTGAAAGGTCAAAGTCGAGCCAACCA, 5.23.
The value for AGAATGAGGTTACCAAAGAACAGGGAAACGCTTG was 1.17; that for TCATATAGGTAATACAGGTGGAAGTCGGCATCTA was 1.14.
For TAAACAGGGTCAAAGGCCAGAGTACGAATGTCGA, the PBM binding z-score is 4.92.
The value for CCTTCCGGGTCACTCCAGGTTATAGCATCGGAGT was 4.21; that for TTACCAAGGTGCGCTGAGGTCGTTGATCCAACTC was 4.07.
The value for CCTGTTAGGTCATGGTCAGCTAATCTACAGTATG was 2.02.
Under CCGACTGGGCCAAGGTCATTGATCAGTCAAAGCA stands 3; under TCCGCTAGGTCAACGATGGTCAGCTAATCTGCTA, 1.45; under TTACCAAGGTGAAGGTCTTTGATCCCTCTGTAGA, -0.00925.
Sequence CAAACTACGTCACGAAAGGTCAAAGTCGAATGAC gave a PBM binding z-score of 4.91.
Under ATCTCTCGGTAAAAGTTCAGTGAATCCCGAGGAT stands 1.03.
